Screens: PubChem, National Center for Advancing Translational Sciences (NCATS)
Shown is part of a subset that was picked to be rich in hits.
ALOX12 inh = inhibitors of human 12S-lipoxygenase ALOX12; purified 12hLO, xylenol orange hydroperoxide absorbance; P18054; AID 1671190; Potency, µM (doses to about 108 µM), for the others: top-dose activity change, negative = inhibition, usual class: inhibitors; 580,000 tested, 1.1% active; also: % is scaled to controls: 0 for no effect and ±100 for the full control effect
Target sequence (P18054 whole entry, looked up): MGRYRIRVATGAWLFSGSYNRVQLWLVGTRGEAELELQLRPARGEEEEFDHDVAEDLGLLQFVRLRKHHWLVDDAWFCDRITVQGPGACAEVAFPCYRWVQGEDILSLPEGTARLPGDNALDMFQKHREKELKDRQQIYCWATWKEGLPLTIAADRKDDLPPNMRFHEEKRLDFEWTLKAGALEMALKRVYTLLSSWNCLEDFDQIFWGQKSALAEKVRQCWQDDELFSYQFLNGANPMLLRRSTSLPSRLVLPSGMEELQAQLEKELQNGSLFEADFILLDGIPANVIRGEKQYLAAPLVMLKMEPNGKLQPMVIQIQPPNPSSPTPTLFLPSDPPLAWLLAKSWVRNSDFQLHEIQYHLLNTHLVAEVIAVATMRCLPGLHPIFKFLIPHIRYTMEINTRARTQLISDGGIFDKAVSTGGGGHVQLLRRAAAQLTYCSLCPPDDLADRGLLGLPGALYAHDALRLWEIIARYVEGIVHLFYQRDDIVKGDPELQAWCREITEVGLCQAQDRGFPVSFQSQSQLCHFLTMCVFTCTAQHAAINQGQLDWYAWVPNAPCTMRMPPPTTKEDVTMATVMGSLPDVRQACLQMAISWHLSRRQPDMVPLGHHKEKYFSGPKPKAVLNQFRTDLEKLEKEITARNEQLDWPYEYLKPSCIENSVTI
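Purified human 12hLO at 150 nM in 25 mM Hepes, 0.01% Triton X-100, pH 7.0, preincubated 15 min at room temperature with compound. Reaction started with 40 uM arachidonic acid, 30 min at room temperature. Hydroperoxide measured by Fe-xylenol orange, 573/405 nm absorbance ratio.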
Sfp inh = Sfp phosphopantetheinyl transferase inhibition. Q9F4F7. Biochemical Sfp PPTase activity, qHTS. Potency, µM, for the others: largest response in the series, negative = inhibition, hits mostly inhibitors. 310,000 tested, 3.5% active. AID 1490;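 also: the enzyme is Sfp with the accession as filed and its product quenches rhodamine fluorescence; 0% = enzyme reaction without inhibitor and -100% = no enzyme wells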
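Compounds were incubated with enzyme (final 15 nM) for 15 min at room temperature before substrate addition started the reaction. Fluorescence at 525 nm excitation, 598 nm emission was recorded immediately and after 30 minutes.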
GRP78 ERSR act = inducers of ER stress response in human glioma cells; AID 602332; 420,000 tested, 0.02% active; U87-MG GRP78 promoter luciferase reporter, 16 h; Potency, µM, inactives show at the highest dose activation, hits mostly activators; also: series mostly up to about 76 µM; % of control where 0% means no effect; nearly all actives have a fitted effect of over 35% in size
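Stably transfected U87-MG human glioma cells carrying a GRP78-based luminescent sensor were seeded at 1000 cells/well, pin-dosed with compounds and incubated 16 h. Luciferase reagent was then added, and end-point luminescence was read after 10 min at room temperature.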
VDR inhibitor = blocks the human vitamin D receptor. Potency, µM, for inactives: max response, negative = inhibition, actives largely listed as inhibitors. 400,000 tested, 0.93% active. VDR-SRC2-3 peptide fluorescence polarization, 2 h. P11473; also: % is scaled to controls: 0 for no effect and ±100 for the full control effect
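Fluorescence polarization assay of small-molecule disruption of VDR binding to coregulator peptide SRC2-3. Compounds and controls pin-transferred, then read after 2 h incubation at ambient room temperature.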
G9a block = G9a (human) methyltransferase inhibition | Q96KQ7 | G9a H3K9 monomethylation, AlphaScreen, 2 h | Potency, µM (highest dose often 102 µM), without a hit: at the highest dose activity, negative = inhibition, usual class: inhibitors | 350,000 tested, 8.8% active; also: % is scaled to controls: 0 for no effect and ±100 for the full control effect; nearly all actives have a fitted effect of over 75% in size
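Readings reflect AlphaScreen signal from monomethyl-H3K9 antibody detection. HMT at 20 nM; substrate b-H3K9 500 nM; cofactor SAM 20 uM; 2 h RT reaction; compounds tested as titrations in qHTS with 15 min preincubation.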
Numbers without * were called inactive; [ ] = dose if it differs, or a comment. Calls follow the shape of the dose curve; as a rule, active = well fitted curve in the direction sought with a large enough effect; inconclusive = small, poorly fitted or top-dose-only effect, or another doubt; inactive = no such curve, though single readings can be large; an effect the other way counts as inactive or inconclusive. Potency is read from the fitted curve at half-maximal effect.

`CCOc1ccc(NC2=C(Cl)C(=O)N(Cc3ccccc3)C2=O)cc1` gave ALOX12 inh 2%, Sfp inh 13%, GRP78 ERSR act -3%, VDR inhibitor -8% and G9a block -45%.
`O=C(O)C(c1c[nH]c2ccccc12)N1CCN(Cc2cccs2)CC1` (configuration not stated) gave ALOX12 inh -22%.
`CCOc1ccc(N2CC(C(=O)Nc3ccc(OC)c(S(=O)(=O)N4CCCCC4)c3)CC2=O)cc1` (configuration not stated) gave ALOX12 inh -11%, Sfp inh 7%, GRP78 ERSR act 1%, VDR inhibitor -4% and G9a block 79µM*.
For CCNc1nc(NCC)nc(NC(N)=S)n1 the results were ALOX12 inh -24%, Sfp inh -7%, GRP78 ERSR act -3%, VDR inhibitor -6% and G9a block 25µM*.
Screening Cc1c(C(=O)Nc2cccc(Cl)c2)sc2ncnc(N(C)c3ccccc3)c12 returned ALOX12 inh 5%.
For O=C1NC(=S)S/C1=C\c1cc(Cl)cc(Cl)c1O the results were ALOX12 inh 45µM*, GRP78 ERSR act -5% and VDR inhibitor inconclusive.
`CC1(C)C(c2ccccc2)=NC(c2ccc(Br)cc2)N1O` (configuration not stated) gave ALOX12 inh 7.9µM*, Sfp inh 3%, GRP78 ERSR act -4% and VDR inhibitor -9%.
Screening CC(=NNC(=S)N1CCC1)c1ccccn1 returned ALOX12 inh 50µM*, GRP78 ERSR act -3% and VDR inhibitor -29%.
For Cc1cc(C(=O)COC(=O)Cc2n[nH]c(=O)c3ccccc23)c(C)n1-c1ccc2c(c1)OCCO2 the results were ALOX12 inh -16%, Sfp inh -13%, GRP78 ERSR act -5%, VDR inhibitor 11% and G9a block 50µM*.
Screening Cc1cc(OCCOCCN2CCCC2)ccc1C(C)C returned ALOX12 inh inconclusive, Sfp inh -10%, GRP78 ERSR act -8%, VDR inhibitor -6% and G9a block 20µM*.
CCCNC(=S)Nc1ccc(C)cc1 was read as ALOX12 inh 0%.
`CCCS(=O)(=O)N1CCCC1C(=O)NC1CCCC1` (configuration not stated) gave ALOX12 inh 33%.
`Cc1ccccc1NC(=O)COC(=O)c1ccc2ccccc2n1` gave ALOX12 inh 5%.
For CCOC(=O)c1c(-c2ccc(Cl)cc2)csc1NC(=O)CNCc1ccco1 the results were ALOX12 inh -1%, Sfp inh 50µM*, GRP78 ERSR act -3%, VDR inhibitor -13% and G9a block -132%[59 µM].
For CCOc1cc(/C=N/O)ccc1OCC(N)=O the results were ALOX12 inh 28%.
Screening CN(Cc1nc2ccccc2n1C(F)F)S(=O)(=O)c1ccccc1 returned ALOX12 inh 31%.
`Cc1ccc(/C=C2/NC(=O)N(Cc3ccc(Br)cc3)C2=O)o1` gave ALOX12 inh 45µM*, Sfp inh 3.2µM*, GRP78 ERSR act -6%, VDR inhibitor inconclusive and G9a block 32µM*.
Cc1ccc(-n2nc3n(c2=O)CCN(C(=O)c2ccccc2Cl)C3)cc1 was read as ALOX12 inh 4%.
`Cc1nc(-c2cccc(S(=O)(=O)N3CCCCC3)c2)cs1` gave ALOX12 inh -12%, Sfp inh 7%, GRP78 ERSR act 5%, VDR inhibitor 28% and G9a block -12%.
O=Cc1cc2ccccc2o1 was read as ALOX12 inh 0%[176 µM].
Cc1nc2c3c(C)c(C)n(Cc4cccnc4)c3ncn2n1 was read as ALOX12 inh 20%.
`N#Cc1nc(-c2ccccc2F)oc1NCc1ccco1` gave ALOX12 inh 0%.
Screening O=C(O)c1ccc(CSc2nc3ccccc3[nH]2)cc1 returned ALOX12 inh 0%, Sfp inh 7%, GRP78 ERSR act 0%, VDR inhibitor 7% and G9a block -18%.
For Cc1cc2c(cc1S(=O)(=O)CCC(=O)N(C)Cc1ccccc1)OCC(=O)N2 the results were ALOX12 inh 28%, Sfp inh 1%, GRP78 ERSR act -1%, VDR inhibitor -5% and G9a block 11µM*.
COc1cc(/C=N/O)ccc1OCC(=O)NN was read as ALOX12 inh 6%.
Screening CCOC(=O)c1ccc(NC(=S)N(CCCN2CCCC2)Cc2ccco2)cc1 returned ALOX12 inh -19%, Sfp inh -13%, GRP78 ERSR act -3%, VDR inhibitor -8% and G9a block 56µM*.
`CC1CN(CC(=O)Nc2nc(-c3ccc(Cl)cc3)cs2)CC(C)O1` (configuration not stated) gave ALOX12 inh 0%, GRP78 ERSR act 1% and VDR inhibitor -8%.
For COc1ccc(C(=O)CCN2CCN(c3ccccc3OC)CC2)cc1 the results were ALOX12 inh inconclusive, Sfp inh 50µM*, GRP78 ERSR act -17%, VDR inhibitor inconclusive and G9a block 50µM*.
`N=c1c(S(=O)(=O)c2ccc(Cl)cc2)cc2c(=O)n3ccccc3nc2n1CCc1ccccc1` gave ALOX12 inh 374%, Sfp inh 25µM* and G9a block 41%.
OC(COc1ccccc1)CN1CCN(C(c2ccccc2)c2ccccc2)CC1 (configuration not stated) was read as ALOX12 inh -30%, Sfp inh 8%, GRP78 ERSR act -5%, VDR inhibitor -8% and G9a block 11%.
Screening O=C(NCCCN1CCOCC1)c1ccc(/C=C2\Oc3ccccc3N(Cc3ccccc3F)C2=O)cc1 returned ALOX12 inh -28%, Sfp inh -18%, GRP78 ERSR act 3%, VDR inhibitor 2% and G9a block 0%.
Screening CCN(CC)CCCNC(=S)N(Cc1ccco1)Cc1cc2cc3c(cc2[nH]c1=O)OCCO3 returned ALOX12 inh -25%, Sfp inh 79µM* and G9a block 26%[59 µM].
For COc1ccccc1NC(=O)c1ccc2c(c1)NC(=O)CS2 the results were ALOX12 inh -24%.
COc1cccc(C(=O)Oc2ccc(F)cc2C(=O)/C=C/c2ccc(F)cc2)c1 was read as ALOX12 inh -14%.
O=[N+]([O-])c1ccc(N=NNc2ccccc2)cc1 was read as Sfp inh -11%, GRP78 ERSR act 4%, VDR inhibitor -24% and G9a block 22µM*.
`CC(=O)OCC1=C(C(=O)O)N2C(=O)C(NC(=O)Cc3ccccc3)C2SC1` (configuration not stated) gave Sfp inh inconclusive, GRP78 ERSR act -4%, VDR inhibitor -3% and G9a block inconclusive.
For Cc1nn(C)c(C)c1CC(=O)Nc1nc(C2CC2)cs1 the results were ALOX12 inh 8%.
